Sampled rows, rich in hits. Any-hit rate of the full collection: about 8.8%.
HTT aggregate: reduces HttQ103-GFP aggregates in PC12 cells | PC12 HttQ103-GFP aggregates, Acumen cytometry, 40 h | Potency, µM (series often up to 46.1 µM), for the others: at the top dose activity change, negative = inhibition, actives largely listed as inhibitors | 220,000 compounds, 1.1% hits | AID 1688; active = well fitted curve in the direction sought with a large enough effect; inconclusive = small, poorly fitted or top-dose-only effect, or another doubt; inactive = no such curve, though single readings can be large; an effect the other way counts as inactive or inconclusive; note: % is set by controls: 0 for no effect and ±100 for the full control effect; nearly all actives have a fitted effect of over 60% in size
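Read-out: GFP aggregate count by laser scanning cytometer (488 nm excitation, 500-530 nm emission, 1–25 µm objects >6 SD above background). Cells: PC12, inducible HTTex1-Q103-GFP, 100 nM tebufenozide; compounds titrated.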
HTT cytoprotect: cytoprotection in Huntington HTT-Q103 PC12 cell model; 230,000 compounds, 0.14% hits; PC12 HTT-Q103 induced, cytoprotection, ATP luminescence, 40 h; Potency, µM (titrated, usually from 56.4 µM), inactives show cytoprotection (ATP increase), actives largely listed as activators; active = well fitted curve in the direction sought with a large enough effect; inconclusive = small, poorly fitted or top-dose-only effect, or another doubt; inactive = no such curve, though single readings can be large; an effect the other way counts as inactive or inconclusive; note: % of control where 0% means no effect; nearly all actives have a fitted effect of over 45% in size
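Cells were plated at 1500 per well in phenol red-free DMEM with 5% equine and 5% calf serum. Tebufenozide (100 nM final) and compounds were added, then ATPlite reagent, and luminescence was read.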
ALDH1A1 inh: blocks purified human ALDH1A1 activity; 220,000 compounds, 7.3% hits; AID 1030; P00352; Potency, µM (highest dose often 75.3 µM), for the others: at the highest dose activity, negative = inhibition, most hits filed as inhibitors; Purified ALDH1A1, NADH fluorescence, propionaldehyde substrate;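 note: plate controls were no enzyme wells and a reference inhibitor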
HPGD inh: blocks human HPGD enzyme activity; 150,000 compounds, 4.3% hits; P15428; Potency, µM, for the others: top-dose activity change, negative = inhibition, hits mostly inhibitors; purified HPGD, NADH fluorescence kinetic, PGE2 substrate; note: % is set by controls: 0 for no effect and ±100 for the full control effect
Target sequence (P15428 whole entry, looked up): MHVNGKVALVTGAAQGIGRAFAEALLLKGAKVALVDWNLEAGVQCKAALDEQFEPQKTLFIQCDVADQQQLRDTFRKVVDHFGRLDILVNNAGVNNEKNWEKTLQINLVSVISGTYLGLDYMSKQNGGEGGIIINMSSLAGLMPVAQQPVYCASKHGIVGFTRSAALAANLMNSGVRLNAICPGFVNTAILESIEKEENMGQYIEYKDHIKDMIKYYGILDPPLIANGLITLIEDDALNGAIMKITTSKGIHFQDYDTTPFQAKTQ
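NADH formation kinetics: reaction with 30 uM PGE2 and 1 mM NAD+ (final), 20 nM enzyme, Tris-HCl pH 8 with Tween 20, after 15 min compound preincubation at room temperature. Fluorescence change, last versus first of five reads.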
Lamin A splicing: changes lamin A minigene splicing in HeLa cells | HeLa LMNA splicing GFP/RFP minigene ratio, 48 h | Potency, µM (titrated, usually from 46.1 µM), without a hit: top-dose ratio change, negative = inhibition, hits mostly inhibitors | 200,000 compounds, 0.01% hits | AID 1487; active = well fitted inhibition curve with a large enough effect in the signal ratio, with a control signal flat, not every such curve was filed as active; inconclusive = small, poorly fitted or top-dose-only effect, or effect the other way, or a change in a side signal; the % refers to the signal ratio; note: % is set by controls: 0 for no effect and ±100 for the full control effect
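S3 HeLa cells stably expressing lamin A-EGFP splicing minigene plus DsRed2, 600 cells/well, 48 h compound exposure at 37C. Laser-scanning cytometry; analysed as GFP (500-530 nm)/RFP (575-640 nm) total intensity ratio; 0.5% DMSO vehicle.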
* = called active by the depositor; ? = inconclusive; nt = no result shown; [ ] = remark or other dose. Unless noted, calls come from the whole dose curve; as a rule, active = well fitted inhibition curve with a large enough effect (not every such curve was filed as active); inconclusive = small, poorly fitted or top-dose-only effect, or another doubt; inactive = no such curve, though single readings can be large or run the other way. Potency is the fitted concentration of half-maximal effect.

SMILES	HTT aggregate	HTT cytoprotect	ALDH1A1 inh	HPGD inh	Lamin A splicing
COc1ccc2cc(C(=O)N3CCOCC3)sc(=O)c2c1OC	10%	2%	9%	22µM*	6%
COCCNC(=O)CNC(=S)N(CCCN1CCOCC1)Cc1cccs1	19%	-26%	-2%	nt	16%[46 µM]
COCCNC(=O)c1ccc(CS(=O)(=O)c2ccc(C)cc2)o1	-13%	-11%[0.074 µM]	6%	-5%	5%
O=c1cc(O)c2ccc(O)cc2o1	5%[9.22 µM]	4%[10 µM]	?	nt	nt
Cc1cnnn1-c1ccc(C(=O)CCl)cc1	2%	-15%	0.89µM*	?	9%
COc1ccc(/C=C2\SC(=S)N(N3C(=O)CCC3=O)C2=O)cc1O	7%	-19%	?	nt	?
O=C(O)c1cc(-c2ccc(/C=N/N3C(=O)C4C5C=CC(CC5)C4C3=O)o2)ccc1Cl (configuration not stated)	-12%[9.22 µM]	7%[10 µM]	11µM*	nt	-4%[46 µM]
CC(=O)Nc1cccc(C(=O)/C=C/c2ccco2)c1	18%	-10%	10µM*	?	-13%
COc1cc(C)cc(OC)c1/C=C\C(=O)O	nt	-8%[10 µM]	19%[13.5 µM]	-2%	nt
Cc1ccc(S(=O)(=O)n2cnc3cc([N+](=O)[O-])ccc32)cc1C	-19%	-16%	4%	0%	11%
O=C1CN(CC(=O)N2CCOCC2)c2ccccc2O1	-5%	-9%[0.074 µM]	9.5µM*	-6%	2%
C=CCn1c(-c2csc(-c3ccccc3)n2)n[nH]c1=S	14%	-29%	0.11µM*	?	?
O=C(CCn1c(=S)[nH]c2ccccc2c1=O)N1CCOCC1	-12%	-19%[10 µM]	2%	-14%	5%
C[C@@H]1CC[C@H]2C(=O)N3[C@@H](CC[C@@H](C)[C@@H]3c3ccc(Br)cc3)C(=O)N2[C@@H]1c1ccc(Br)cc1	nt	19%[10 µM]	-9%[13.5 µM]	nt	nt
Cc1nc(Nc2ccc(Cl)c(Cl)c2)sc1C(=O)Nc1ccccc1	25µM*	1%[10 µM]	-6%	-12%	?
CCC1(C)Cc2nc3sc(C(=O)O)c(N)c3cc2CO1 (configuration not stated)	-13%	7%[10 µM]	22µM*	-18%	-5%
COC(=O)C1CCCCN1C(=O)CCc1nnc(CCc2c[nH]c3ccccc23)o1 (configuration not stated)	-12%[9.22 µM]	-17%[10 µM]	22µM*	nt	?
O=C(COC(=O)COc1ccccc1)Nc1ccc(S(=O)(=O)N2CCOCC2)cc1	-3%	-55%	32µM*	nt	nt
CO/N=C(\C)CCN1CCCc2nc(C)c(C)cc21	nt	24%[10 µM]	?	nt	nt
COc1ccc(C)cc1-n1nnnc1SCC1CCCO1 (configuration not stated)	-4%	5%	13µM*	-13%	26%
CCO[C@H]1OC(C(=O)N2CCN(Cc3ccccc3)CC2)=C[C@@H](c2ccc(C(F)(F)F)cc2)[C@@H]1CCCO	8%[9.22 µM]	-13%[10 µM]	4.5µM*	nt	nt
O=C1NCCN(C(=O)CCc2nnc(-c3ccsc3)o2)C1c1ccc(F)cc1 (configuration not stated)	-20%[9.22 µM]	8%[10 µM]	1%	nt	nt
CC1(C)C(O)C=C[C@@]2(C)C1CC(=O)O[C@@]1(C)C3=CC(=O)OC(c4ccoc4)[C@]3(C)CCC21 (some centres not stated)	nt	nt	22µM*	0%	nt
COc1ccc(Nc2cc(=O)n(C3CCCCC3)c(=O)[nH]2)c(OC)c1	-10%	4%	7.1µM*	-3%	8%
CC(C)NC(=O)CCn1nc(-c2ccc(Cl)cc2)c2ccccc2c1=O	nt	nt	-2%	nt	?
SMILES	HTT aggregate	HTT cytoprotect	ALDH1A1 inh	HPGD inh	Lamin A splicing
c1ccc(N2CCN(c3cnc4ccccc4n3)CC2)cc1	?	-76%	?	22µM*	0%
C=CCOC(=O)C(=O)/C=C/c1csc2ccccc12	-12%[9.22 µM]	7%[10 µM]	10µM*	nt	nt
CN(Cc1cccnc1)C(=O)CC1C(=O)NCCN1CC(c1ccccc1)c1ccccc1 (configuration not stated)	10%[9.22 µM]	2%[10 µM]	-11%	nt	nt
O=C1/C(=C/N(C(=O)c2ccco2)c2ccc(Cl)cc2)Sc2ccccc21	16%	nt	-6%	-14%	3%
COc1ccc(OC)c(NC(=O)c2c(NCc3ccc(N(C)C)cc3)sc3c2CCCC3)c1	nt	nt	nt	nt	-25%[46 µM]
CCOC(=O)C1(Cc2ccccc2Cl)CCN(S(C)(=O)=O)CC1	9%[9.22 µM]	23%[10 µM]	10µM*	nt	1%[46 µM]
C=CC1=C2C=C(C3CC3)N(CCCCO)C=C2C(=O)C(C)(OC(=O)c2ccco2)C1=O (configuration not stated)	nt	-20%[10 µM]	2%[13.5 µM]	1%	-4%[9.22 µM]
Cc1ccccc1S(=O)(=O)Cc1ccc(C(=O)NC(C)c2ccc3c(c2)OCCO3)o1 (configuration not stated)	-13%	-20%	14µM*	-20%	-7%
Cn1cnc2c(ncn2[C@@H]2O[C@H](CO)[C@@H](O)[C@H]2O)c1=N	nt	19%	0%	nt	nt
CC1(C)CC(=O)C(C=NCCN2CCNC2=O)=C(O)C1	-4%	nt	20µM*	-12%	-1%
CC(C)(C)CC(=O)NCc1ccc(F)cc1	-10%[9.22 µM]	-9%	14%	22µM*	-4%
O=C(Nc1ccc(Cl)c(Cl)c1)Nc1nnc(CC2=CCCCC2)s1	?	20%[10 µM]	-8%	-10%	?
Cc1ccc(C)c2c3c([nH]c12)-c1nonc1CC3	-8%[9.22 µM]	-6%	22µM*	-22%	-12%
O=C1CC(N2CCN(c3cccc(C(F)(F)F)c3)CC2)C(=O)N1c1ccc(F)cc1 (configuration not stated)	9%	-17%	-3%	-23%	2%
Cc1ccc(S(=O)(=O)C(CNC(=O)c2ccc(C(F)(F)F)cc2)c2ccco2)cc1 (configuration not stated)	nt	nt	nt	nt	8%[46 µM]
O=c1c2ccccc2nc(SCc2cccc(F)c2)n1-c1cccc(S(=O)(=O)N2CCCC2)c1	-21%	29%[10 µM]	-1%	-4%	?
COc1ccc(OC)c(-n2nnnc2SCC(=O)N2CCN(C(=O)c3ccco3)CC2)c1	24%[9.22 µM]	15%[10 µM]	?	nt	1%[46 µM]
CC(C)(C)c1csc(N/N=C/c2cccnc2)n1	-13%	-48%	25µM*	nt	?
CCOC(=O)C(Oc1ccc(=O)n(-c2ccccc2)n1)C(C)=O (configuration not stated)	-8%[9.22 µM]	2%	18µM*	-7%	-1%
O=C(NC(=S)Nc1ccc(N2CCOCC2)cc1)c1ccc2c(c1)OCCO2	14%	nt	20µM*	?	?
Cc1c(N=Nc2c(-c3ccc([N+](=O)[O-])cc3)[nH]n(C(N)=S)c2=O)cccc1[N+](=O)[O-]	?	nt	22µM*	nt	nt

Screening data as filed in PubChem.
